Most compounds without a hit are left out; they make up all but 1.2% or so of the library.
Apoferritin bind – binds horse apoferritin like a general anesthetic; hit rate 0.074% among 350,000; P02791; Potency, µM (highest dose often 77.5 µM), most hits filed as inhibitors; apoferritin/1-aminoanthracene competitive binding, fluorescence; note: nearly all actives have a fitted effect of over 20% in size
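Read-out: endpoint 1-AMA fluorescence, excitation 380 nm and emission 535 nm, after compounds sit 10 min at room temperature with 10 uM horse-spleen apoferritin in 50% saturated 1-AMA/PBS. Values come from four-parameter Hill fits.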
IDH1 R132H inh – blocks human mutant IDH1 R132H enzyme | O75874 | IDH1-R132H enzyme, NADPH consumption, diaphorase/resazurin fluorescence | Potency, µM (series often up to 76.6 µM), most hits filed as inhibitors | hit rate 0.093% among 390,000 | AID 602179; note: nearly all actives have a fitted effect of over 65% in size
Target sequence (O75874 whole entry R132H, stated change not applied): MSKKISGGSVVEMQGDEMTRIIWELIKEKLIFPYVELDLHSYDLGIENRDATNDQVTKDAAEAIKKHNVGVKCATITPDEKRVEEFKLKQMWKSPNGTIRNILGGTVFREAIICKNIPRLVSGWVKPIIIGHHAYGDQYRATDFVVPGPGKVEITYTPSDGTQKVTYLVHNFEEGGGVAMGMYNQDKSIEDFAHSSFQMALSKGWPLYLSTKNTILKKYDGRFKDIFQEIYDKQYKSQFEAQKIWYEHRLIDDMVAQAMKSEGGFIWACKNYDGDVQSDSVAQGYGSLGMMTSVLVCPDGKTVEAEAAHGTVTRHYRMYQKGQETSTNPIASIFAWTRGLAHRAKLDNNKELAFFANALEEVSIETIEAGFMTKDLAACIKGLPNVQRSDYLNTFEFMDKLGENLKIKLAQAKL
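IDH1-R132H (0.5 ug/mL dispensed) in pH 7.5 Tris buffer was preincubated 30 min with compound, then given a substrate mix of 0.016 mM NADPH and 2 mM alpha-KG for 80 min at room temperature; remaining NADPH was read by diaphorase/resazurin fluorescence.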
KCNH2 WT inh – inhibitors of human wildtype KCNH2 potassium channel | U2OS, BacMam KCNH2, thallium flux FluxOr; stronger effect = lower value | activity change, % at 1.84 µM | hit rate 0.37% among 340,000 | AID 720551;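 active = maximum activity change below -70%; inconclusive = maximum activity change between -70% and -50%; inactive = maximum activity change above -50%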
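U2OS cells transduced with wild-type KCNH2 virus are loaded with FluxOr dye for 45 min, and thallium flux is measured in kinetic reads before and after stimulation buffer. Rate constants are normalized to DMSO controls.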
KCNH2 3.1 inh – blocks the human KCNH2 3.1 channel isoform; U2OS KCNH2 3.1, thallium flux FluxOr; stronger effect = lower value; activity change, % (tested at about 1.8 µM); AID 720553; hit rate 0.95% among 340,000;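 active = maximum activity change below -70%; inconclusive = maximum activity change from -70% to -50%; inactive = maximum activity change above -50%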;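 note: thallium influx rate constant from kinetic fluorescence after stimulation buffer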
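Steps: virus added to U2OS suspension (4 h, RT, dark); medium with 10% FBS added, cells plated, 37 C overnight; FluxOr/Red40 loading buffer 45 min RT; stimulation buffer, 2 min kinetic read; rate constant normalized.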
ASM inhibitor – blocks human secretory acid sphingomyelinase; P17405; placental ASM, HMU-PC fluorogenic substrate, 60 min; Potency, µM (series often up to 57.5 µM), usual class: inhibitors; hit rate 0.006% among 340,000
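Fluorescence read-out (Ex 386 nm, Em 447 nm) after stopping the reaction at pH 10. Enzyme: ASM from human placenta; substrate HMU-PC0, 9 uM final; 60 min, 37 °C. Compound preincubation 10 min, ambient temperature.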
A number is an active result; n = inactive; u = inconclusive; x = no result given; [ ] = another dose, or the depositor's remark. Unless noted, calls come from the whole dose curve; as a rule, active = well fitted inhibition curve with a large enough effect; inconclusive = small, poorly fitted or top-dose-only effect; inactive = no such curve, though single readings can be large or run the other way.

SMILES	Apoferritin bind	IDH1 R132H inh	KCNH2 WT inh	KCNH2 3.1 inh	ASM inhibitor
COc1ccc(-c2ccnc(SCC(=O)c3ccc(OC)c(OC)c3)n2)cc1	n	n	n	-106.5	n
COc1ccc(CC2(CO)CCN(S(=O)(=O)N(C)C)CC2)cc1	n	n	n	n	n
COc1ccc(C2N(S(=O)(=O)c3ccc(C)cc3)CCN2S(=O)(=O)c2ccc(C)cc2)cc1	n	n	n	-72.3	n
O=C(CN1CCN(S(=O)(=O)c2ccccc2)CC1)Nc1ccccc1C(=O)NC1CC1	x	n	n	u	n
N.N.O=C(O)C1(C(=O)O)CCC1.[Pt]	n	x	x	x	x
O=C(CSc1nccn1C1CCCC1)Nc1ccccc1	n	x	x	x	x
N#Cc1cc([N+](=O)[O-])ccc1Oc1cccc(/C=N/NC(=O)c2cccc(Cl)c2)c1	n	n	-77	u	n
CCOC(=O)CNC(=O)c1cc(-c2ccccn2)nc2c(C)c(Cl)ccc12	n	n	n	-168	n
CN(C)CCNC(=O)C(=O)NCC(c1cccnc1)N1CCN(c2ccccc2)CC1 (centres undefined)	n	n	x	x	x
Cc1ccc2nc(-c3ccncc3)cc(C(=O)NCCc3ccc(F)cc3)c2c1	n	n	n	n	n
CC(=O)Nc1ccc(NC(=O)C(c2ccccc2)N2Cc3ccccc3C2=O)cc1 (centres undefined)	n	n	x	x	x
Cc1c(C(=O)NC(C)c2ccncc2)oc2ccccc12 (centres undefined)	n	n	n	-108.8	n
COc1ccc(OC)c(S(=O)(=O)Nc2ccccc2SC)c1	n	n	n	-88.3	n
CC[C@H](C)[C@H](NC(=O)[C@H](Cc1ccc(O)cc1)NC(=O)[C@@H]1CCCN1C(=O)[C@H](CCCCN)NC(=O)[C@@H](N)CCCCN)C(=O)N[C@@H](CC(C)C)C(=O)O	n	x	x	x	x
Cc1cc(C)cc(NC(=O)c2cn3c4c(ccc(Cl)c4c2=O)OC(C)C3)c1 (centres undefined)	n	n	x	x	x
O=C(Cn1nnc(-c2ccc(F)cc2)n1)N1CCCCC1	n	n	n	n	n
Cc1cccc(N2C(=O)C(CC(=O)Nc3cccc(F)c3)N(Cc3cccs3)C2=O)c1 (centres undefined)	n	n	x	x	x
Cc1ccsc1C(=O)C1CCCN(Cc2cccn2-c2ccc(Cl)cn2)C1 (centres undefined)	u	n	-106.5	n	n
CCOC(=O)c1c(S(=O)(=O)N2CCCC(C(=O)Nc3cccc(CC)c3)C2)c(C)n(CC)c1C (centres undefined)	n	n	x	x	x
O=C(NCCCN1CCOCC1)c1ccccc1N1C(=O)[C@@H]2Cc3c([nH]c4ccccc34)C(c3cccc(Cl)c3)N2C1=O (some centres undefined)	n	n	u	-76.6	n
Cc1c(Cl)ccc2c(C(N)=O)cc(-c3ccccn3)nc12	n	n	n	n	n
Nc1[nH]ncc1N=Nc1ccc(Cl)cc1	31.6µM	n	n	n	n
O=C(CCNS(=O)(=O)c1ccccc1)OCc1nnc(-c2ccccc2)o1	x	n	-131.4	-197.6	n
Cc1ccc(/C(N)=N/OC(=O)N2c3ccccc3Sc3ccccc32)cc1	x	n	-176	n	n
CCCOc1ccccc1C(=O)N1CCCCC1CCN1CCCCC1 (centres undefined)	n	n	x	x	x
SMILES	Apoferritin bind	IDH1 R132H inh	KCNH2 WT inh	KCNH2 3.1 inh	ASM inhibitor
COc1ccc(/C=N/NC(=O)c2nc(-c3ccccc3)cc(-c3ccccc3)n2)cc1	n	n	n	-87.5	n
COc1ccc2nc(SCC(=O)N3CCCCCC3)c(C#N)cc2c1	n	n	n	-88	n
O=C(CCC(=O)c1ccc(Cl)cc1)OCC(=O)c1ccccc1	13µM	n	n	n	n
N#Cc1c2n(c3c(=O)n(CC(=O)c4ccc(Br)cc4)cnc13)CCCC2	u	n	n	n	n
Cc1cccc(CNC(=O)C(=O)Nc2ccccc2C)c1	n	n	x	x	x
Cc1c(C(=O)Nc2ccncc2)oc2ccccc12	n	n	n	n	n
COC(=O)[C@@]12CCCCN1[C@H](c1ccc(-c3cccc(Cl)c3)c(OC)c1)[C@@H]1C(=O)N(C)C(=O)[C@@H]12	x	n	n	n	n
CCCC(C)NS(=O)(=O)c1ccc(OC)c(C)c1 (centres undefined)	16µM	n	n	n	n
CCOc1ccc(NC(=O)c2ccc(F)c(S(=O)(=O)N3CCN(c4ccccn4)CC3)c2)cc1	n	n	n	-71	n
